# According to publication PMC7862700, “An all-to-all approach to the identification of sequence-specific readers for epigenetic DNA modifications on cytosine”:
# How the values were obtained:
# Assay in all cases: DAPPL (digital affinity profiling via proximity ligation, sequencing); 10 mM Tris-HCl pH 7.5, 50 mM NaCl, 1 mM DTT, 4% glycerol, room temperature, 30 min; GST-TFs on glutathione beads, 16-mer random dsDNA library, 0.1% formaldehyde crosslink after washing; high values mean tight binding
# Conditions in all cases: protein: recombinant; tags: N-terminal GST; dsDNA, one strand shown
# FLI1 = molecular target: T1, FLI1 (Homo sapiens, UniProt Q01543 1-452)
# T1 sequence: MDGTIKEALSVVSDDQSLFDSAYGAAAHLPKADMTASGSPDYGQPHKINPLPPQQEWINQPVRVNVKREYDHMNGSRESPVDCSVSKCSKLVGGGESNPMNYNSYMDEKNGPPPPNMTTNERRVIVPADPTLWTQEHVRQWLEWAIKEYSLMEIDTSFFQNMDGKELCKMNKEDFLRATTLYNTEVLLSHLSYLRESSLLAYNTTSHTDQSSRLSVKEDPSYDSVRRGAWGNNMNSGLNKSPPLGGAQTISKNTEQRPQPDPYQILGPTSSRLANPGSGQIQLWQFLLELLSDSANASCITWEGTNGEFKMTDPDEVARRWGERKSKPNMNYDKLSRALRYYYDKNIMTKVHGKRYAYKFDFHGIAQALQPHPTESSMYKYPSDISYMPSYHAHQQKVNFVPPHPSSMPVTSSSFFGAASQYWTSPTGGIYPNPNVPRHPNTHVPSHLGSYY
# Method in brief: (§1)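 Binding signal is each hexamer's read frequency for a factor divided by its frequency in the tag-only sample. The factors were GST-fused human transcription factors from yeast, captured on glutathione beads, DNA-barcoded and pooled with that sample. Pools were incubated with 200 nmole of a random double-stranded 16-mer DNA library in Tris/NaCl/DTT/glycerol buffer at room temperature for 30 min, then washed, crosslinked with 0.1% formaldehyde, proximity-ligated with BsaI/T4 ligase (1 h, 37 °C), PCR-amplified and sequenced on an Illumina NextSeq500.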
# ELK1 = molecular target: T2, ELK1 (Homo sapiens, UniProt P19419 1-428)
# T2 sequence: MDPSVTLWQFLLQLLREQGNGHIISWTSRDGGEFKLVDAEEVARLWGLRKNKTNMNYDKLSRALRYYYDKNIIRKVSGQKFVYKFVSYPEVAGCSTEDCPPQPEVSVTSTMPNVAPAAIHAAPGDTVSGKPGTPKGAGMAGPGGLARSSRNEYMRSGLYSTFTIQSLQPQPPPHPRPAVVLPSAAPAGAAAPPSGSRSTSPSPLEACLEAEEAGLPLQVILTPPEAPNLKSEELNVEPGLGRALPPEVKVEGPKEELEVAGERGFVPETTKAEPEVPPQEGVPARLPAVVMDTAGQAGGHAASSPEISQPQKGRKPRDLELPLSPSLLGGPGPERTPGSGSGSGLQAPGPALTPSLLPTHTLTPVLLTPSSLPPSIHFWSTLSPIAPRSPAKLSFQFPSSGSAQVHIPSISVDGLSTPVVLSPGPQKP
# Method in brief: as §1
# GABPA = molecular target: T3, GABPA (Homo sapiens, UniProt Q06546 1-454)
# T3 sequence: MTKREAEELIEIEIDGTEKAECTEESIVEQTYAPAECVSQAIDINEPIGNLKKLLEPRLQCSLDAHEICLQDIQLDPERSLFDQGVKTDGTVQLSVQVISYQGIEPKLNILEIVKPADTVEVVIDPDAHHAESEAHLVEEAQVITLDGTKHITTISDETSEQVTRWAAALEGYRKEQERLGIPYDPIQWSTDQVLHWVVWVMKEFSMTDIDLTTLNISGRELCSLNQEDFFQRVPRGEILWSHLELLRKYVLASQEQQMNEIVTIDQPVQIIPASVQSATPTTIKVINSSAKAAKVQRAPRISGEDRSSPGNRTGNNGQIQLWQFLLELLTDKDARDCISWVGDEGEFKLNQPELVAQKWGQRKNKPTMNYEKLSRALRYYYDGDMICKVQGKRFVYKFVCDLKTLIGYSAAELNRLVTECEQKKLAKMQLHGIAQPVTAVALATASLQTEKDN
# Method in brief: as §1
# ERG = molecular target: T4, ERG (Homo sapiens, UniProt P11308 1-479)
# T4 sequence: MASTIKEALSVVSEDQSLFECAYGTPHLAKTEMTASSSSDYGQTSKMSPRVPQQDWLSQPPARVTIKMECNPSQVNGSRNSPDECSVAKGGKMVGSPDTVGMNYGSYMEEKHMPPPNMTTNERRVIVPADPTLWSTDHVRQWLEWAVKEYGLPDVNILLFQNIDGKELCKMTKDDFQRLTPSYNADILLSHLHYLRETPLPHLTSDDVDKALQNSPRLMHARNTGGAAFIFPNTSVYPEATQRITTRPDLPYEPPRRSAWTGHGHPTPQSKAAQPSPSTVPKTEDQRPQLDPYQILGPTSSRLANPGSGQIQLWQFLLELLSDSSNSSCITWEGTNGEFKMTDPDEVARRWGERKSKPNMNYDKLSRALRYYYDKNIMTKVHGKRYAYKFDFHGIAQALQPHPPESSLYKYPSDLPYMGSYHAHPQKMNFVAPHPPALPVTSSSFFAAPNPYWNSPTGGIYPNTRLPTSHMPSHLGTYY
# Method in brief: as §1
# ELF1 = ELF1 (Homo sapiens, UniProt P32519 1-619)
# Sequence of ELF1 (P32519 whole entry): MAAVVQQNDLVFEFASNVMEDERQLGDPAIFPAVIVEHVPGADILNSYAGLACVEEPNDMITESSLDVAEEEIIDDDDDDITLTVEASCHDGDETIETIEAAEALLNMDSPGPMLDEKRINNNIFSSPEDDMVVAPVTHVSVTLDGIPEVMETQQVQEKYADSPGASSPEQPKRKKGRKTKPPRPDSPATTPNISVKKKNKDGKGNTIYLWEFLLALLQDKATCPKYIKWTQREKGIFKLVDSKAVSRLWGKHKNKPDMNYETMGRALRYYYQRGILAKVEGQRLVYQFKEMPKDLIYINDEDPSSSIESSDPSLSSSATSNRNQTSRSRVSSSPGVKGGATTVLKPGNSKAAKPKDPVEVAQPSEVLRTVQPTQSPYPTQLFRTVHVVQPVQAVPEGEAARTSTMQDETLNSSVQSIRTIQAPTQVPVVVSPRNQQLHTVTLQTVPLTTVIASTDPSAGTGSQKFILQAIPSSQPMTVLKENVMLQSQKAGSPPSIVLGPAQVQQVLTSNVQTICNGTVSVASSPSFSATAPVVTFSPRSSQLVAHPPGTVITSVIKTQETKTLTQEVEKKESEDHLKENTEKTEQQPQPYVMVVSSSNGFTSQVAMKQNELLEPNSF
# Method in brief: as §1
# EHF = molecular target: T5, EHF (Homo sapiens, UniProt Q9NZC4 1-300)
# T5 sequence: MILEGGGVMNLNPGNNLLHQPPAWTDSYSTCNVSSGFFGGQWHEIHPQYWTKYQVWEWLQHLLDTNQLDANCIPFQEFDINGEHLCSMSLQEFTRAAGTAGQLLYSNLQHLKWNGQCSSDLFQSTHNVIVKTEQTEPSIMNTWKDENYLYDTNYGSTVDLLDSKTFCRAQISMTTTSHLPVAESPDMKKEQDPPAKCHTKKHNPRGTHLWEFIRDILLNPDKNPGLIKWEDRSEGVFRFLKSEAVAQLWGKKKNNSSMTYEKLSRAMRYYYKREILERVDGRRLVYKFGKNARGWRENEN
# Method in brief: as §1
# SPI1 = SPI1 (Homo sapiens, UniProt P17947 1-270)
# Method in brief: as §1
# SPIB = SPIB (Homo sapiens, UniProt Q01892 1-262)
# Sequence of SPIB (Q01892 whole entry): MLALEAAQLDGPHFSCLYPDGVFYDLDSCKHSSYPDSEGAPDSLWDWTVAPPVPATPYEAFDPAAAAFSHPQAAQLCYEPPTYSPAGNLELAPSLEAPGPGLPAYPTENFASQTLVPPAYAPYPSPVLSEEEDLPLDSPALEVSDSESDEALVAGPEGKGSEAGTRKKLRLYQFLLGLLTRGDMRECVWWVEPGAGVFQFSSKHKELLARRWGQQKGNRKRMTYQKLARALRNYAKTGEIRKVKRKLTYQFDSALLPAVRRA
# Method in brief: as §1
# ETV5 = ETV5 (Homo sapiens, UniProt P41161 1-510)
# Sequence of ETV5 (P41161 whole entry): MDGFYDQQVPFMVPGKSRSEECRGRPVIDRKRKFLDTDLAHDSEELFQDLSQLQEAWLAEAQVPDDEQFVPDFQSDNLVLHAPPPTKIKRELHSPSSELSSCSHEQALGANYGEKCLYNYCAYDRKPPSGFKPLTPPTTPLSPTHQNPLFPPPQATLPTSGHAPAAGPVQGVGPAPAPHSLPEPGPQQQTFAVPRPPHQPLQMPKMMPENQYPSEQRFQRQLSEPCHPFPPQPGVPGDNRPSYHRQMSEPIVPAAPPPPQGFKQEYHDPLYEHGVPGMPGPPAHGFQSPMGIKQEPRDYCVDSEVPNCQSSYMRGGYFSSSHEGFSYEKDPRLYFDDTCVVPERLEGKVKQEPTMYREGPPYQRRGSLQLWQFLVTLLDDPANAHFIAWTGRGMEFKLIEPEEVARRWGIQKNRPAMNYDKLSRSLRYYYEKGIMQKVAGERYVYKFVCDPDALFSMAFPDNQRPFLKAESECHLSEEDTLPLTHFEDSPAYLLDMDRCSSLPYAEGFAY
# Method in brief: as §1
# ELF4 = ELF4 (Homo sapiens, UniProt Q99607 1-663)
# Sequence of ELF4 (Q99607 whole entry): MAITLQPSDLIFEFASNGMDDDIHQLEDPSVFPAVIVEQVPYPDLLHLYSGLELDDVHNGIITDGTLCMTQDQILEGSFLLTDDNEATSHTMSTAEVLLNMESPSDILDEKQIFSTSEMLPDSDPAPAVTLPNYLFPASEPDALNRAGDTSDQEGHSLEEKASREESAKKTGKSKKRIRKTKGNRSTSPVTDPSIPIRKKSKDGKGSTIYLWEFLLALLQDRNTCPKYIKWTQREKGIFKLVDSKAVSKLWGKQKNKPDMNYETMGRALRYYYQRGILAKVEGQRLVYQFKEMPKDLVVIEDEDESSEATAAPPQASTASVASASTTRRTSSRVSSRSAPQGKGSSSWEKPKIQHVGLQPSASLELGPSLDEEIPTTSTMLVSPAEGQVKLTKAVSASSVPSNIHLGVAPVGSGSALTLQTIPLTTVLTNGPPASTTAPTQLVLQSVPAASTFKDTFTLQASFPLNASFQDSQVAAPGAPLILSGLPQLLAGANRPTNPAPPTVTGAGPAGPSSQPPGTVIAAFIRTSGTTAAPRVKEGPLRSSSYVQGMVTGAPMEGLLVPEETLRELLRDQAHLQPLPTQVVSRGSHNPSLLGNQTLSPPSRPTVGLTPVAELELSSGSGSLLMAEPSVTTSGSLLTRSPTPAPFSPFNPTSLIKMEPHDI
# Method in brief: as §1
# ETV2 = molecular target: T6, ETV2 (Homo sapiens, UniProt O00321 1-342)
# T6 sequence: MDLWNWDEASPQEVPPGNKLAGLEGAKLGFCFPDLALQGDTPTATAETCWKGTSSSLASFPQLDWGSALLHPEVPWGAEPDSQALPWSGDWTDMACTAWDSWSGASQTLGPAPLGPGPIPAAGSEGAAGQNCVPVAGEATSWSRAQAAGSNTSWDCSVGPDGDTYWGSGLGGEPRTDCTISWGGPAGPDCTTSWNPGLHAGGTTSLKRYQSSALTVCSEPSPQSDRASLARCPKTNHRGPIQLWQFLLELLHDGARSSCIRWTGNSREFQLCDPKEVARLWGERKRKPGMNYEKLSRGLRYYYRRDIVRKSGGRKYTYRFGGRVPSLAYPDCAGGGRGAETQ
# Method in brief: as §1
# ETV1 = ETV1 (Homo sapiens, UniProt P50549 1-477)
# Sequence of ETV1 (P50549 whole entry): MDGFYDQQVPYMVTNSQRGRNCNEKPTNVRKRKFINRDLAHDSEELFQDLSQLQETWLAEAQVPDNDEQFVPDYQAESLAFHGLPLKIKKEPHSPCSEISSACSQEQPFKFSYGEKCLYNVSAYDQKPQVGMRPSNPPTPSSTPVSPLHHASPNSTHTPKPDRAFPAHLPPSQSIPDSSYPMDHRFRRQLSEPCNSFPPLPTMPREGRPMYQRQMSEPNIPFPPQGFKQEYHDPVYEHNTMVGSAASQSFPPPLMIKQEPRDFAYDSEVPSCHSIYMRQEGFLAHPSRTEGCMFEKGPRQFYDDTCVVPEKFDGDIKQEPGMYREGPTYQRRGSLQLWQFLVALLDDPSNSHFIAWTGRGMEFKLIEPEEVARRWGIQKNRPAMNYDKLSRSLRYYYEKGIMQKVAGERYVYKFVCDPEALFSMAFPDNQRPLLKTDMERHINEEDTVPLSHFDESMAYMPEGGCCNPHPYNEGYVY
# Method in brief: as §1
# ETV3L = molecular target: T7, ETV3L (Homo sapiens, UniProt Q6ZN32 1-361)
# T7 sequence: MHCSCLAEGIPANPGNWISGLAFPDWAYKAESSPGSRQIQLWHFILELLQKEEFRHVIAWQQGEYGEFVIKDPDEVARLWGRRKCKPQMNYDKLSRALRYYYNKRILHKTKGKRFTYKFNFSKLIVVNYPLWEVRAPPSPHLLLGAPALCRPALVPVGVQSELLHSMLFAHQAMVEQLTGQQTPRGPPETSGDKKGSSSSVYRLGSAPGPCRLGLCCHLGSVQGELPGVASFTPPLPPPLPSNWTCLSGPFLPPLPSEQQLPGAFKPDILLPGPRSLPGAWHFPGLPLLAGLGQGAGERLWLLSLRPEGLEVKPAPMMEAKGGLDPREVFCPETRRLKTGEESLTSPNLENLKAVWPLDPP
# Method in brief: as §1
# ETS2 = molecular target: T8, ETS2 (Homo sapiens, UniProt P15036 1-469)
# T8 sequence: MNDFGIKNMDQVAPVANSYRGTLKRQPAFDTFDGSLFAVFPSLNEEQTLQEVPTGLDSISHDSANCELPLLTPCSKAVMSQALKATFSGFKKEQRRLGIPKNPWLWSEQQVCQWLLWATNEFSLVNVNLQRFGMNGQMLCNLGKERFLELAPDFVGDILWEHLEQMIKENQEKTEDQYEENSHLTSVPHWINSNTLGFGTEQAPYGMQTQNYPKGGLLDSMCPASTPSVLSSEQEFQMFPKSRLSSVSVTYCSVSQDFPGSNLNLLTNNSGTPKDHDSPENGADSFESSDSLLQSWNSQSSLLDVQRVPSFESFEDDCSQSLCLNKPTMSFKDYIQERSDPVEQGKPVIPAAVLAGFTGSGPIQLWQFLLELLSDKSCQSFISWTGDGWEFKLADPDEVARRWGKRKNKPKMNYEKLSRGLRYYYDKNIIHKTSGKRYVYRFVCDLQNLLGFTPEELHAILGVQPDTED
# Method in brief: as §1
# ETV7 = molecular target: T9, ETV7 (Homo sapiens, UniProt Q9Y603 1-341)
# T9 sequence: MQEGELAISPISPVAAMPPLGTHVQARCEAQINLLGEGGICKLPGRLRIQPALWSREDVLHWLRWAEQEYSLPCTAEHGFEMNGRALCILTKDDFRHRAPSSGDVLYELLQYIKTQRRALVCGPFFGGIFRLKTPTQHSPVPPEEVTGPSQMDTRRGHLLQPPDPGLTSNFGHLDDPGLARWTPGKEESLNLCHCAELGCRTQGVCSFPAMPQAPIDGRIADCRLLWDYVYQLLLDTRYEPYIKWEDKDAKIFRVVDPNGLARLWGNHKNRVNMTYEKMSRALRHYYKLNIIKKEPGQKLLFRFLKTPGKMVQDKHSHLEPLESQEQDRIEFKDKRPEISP
# Method in brief: as §1
# ETV3 = molecular target: T10, ETV3 (Homo sapiens, UniProt P41162-2 1-143)
# T10 sequence: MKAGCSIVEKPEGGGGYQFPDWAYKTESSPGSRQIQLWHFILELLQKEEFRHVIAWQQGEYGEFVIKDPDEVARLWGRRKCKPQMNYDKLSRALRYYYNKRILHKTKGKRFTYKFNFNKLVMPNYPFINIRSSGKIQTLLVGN
# Method in brief: as §1
# ETV6 = ETV6 (Homo sapiens, UniProt P41212 1-452)
# Sequence of ETV6 (P41212 whole entry): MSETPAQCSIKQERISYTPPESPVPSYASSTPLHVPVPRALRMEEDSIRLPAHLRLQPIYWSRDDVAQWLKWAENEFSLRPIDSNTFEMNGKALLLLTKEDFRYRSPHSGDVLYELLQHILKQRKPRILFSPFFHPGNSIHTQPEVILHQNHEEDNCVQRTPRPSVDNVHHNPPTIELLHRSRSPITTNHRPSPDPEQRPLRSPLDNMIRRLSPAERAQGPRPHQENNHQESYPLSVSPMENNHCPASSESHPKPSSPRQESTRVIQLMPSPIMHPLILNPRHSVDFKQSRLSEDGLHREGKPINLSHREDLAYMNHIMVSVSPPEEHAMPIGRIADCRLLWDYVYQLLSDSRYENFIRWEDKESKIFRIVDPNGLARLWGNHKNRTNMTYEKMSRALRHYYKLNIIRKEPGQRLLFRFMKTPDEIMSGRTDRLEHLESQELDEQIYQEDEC
# Method in brief: as §1
# FEV = molecular target: T11, FEV (Homo sapiens, UniProt Q99581 1-238)
# T11 sequence: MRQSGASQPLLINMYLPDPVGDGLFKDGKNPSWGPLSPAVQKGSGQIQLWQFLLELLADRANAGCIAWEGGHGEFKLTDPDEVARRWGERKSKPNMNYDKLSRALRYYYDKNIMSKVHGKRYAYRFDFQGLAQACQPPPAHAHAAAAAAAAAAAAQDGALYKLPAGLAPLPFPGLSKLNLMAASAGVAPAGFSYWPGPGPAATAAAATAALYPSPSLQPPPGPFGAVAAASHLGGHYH
# Method in brief: as §1
# ELF3 = molecular target: T12, ELF3 (Homo sapiens, UniProt P78545 1-371)
# T12 sequence: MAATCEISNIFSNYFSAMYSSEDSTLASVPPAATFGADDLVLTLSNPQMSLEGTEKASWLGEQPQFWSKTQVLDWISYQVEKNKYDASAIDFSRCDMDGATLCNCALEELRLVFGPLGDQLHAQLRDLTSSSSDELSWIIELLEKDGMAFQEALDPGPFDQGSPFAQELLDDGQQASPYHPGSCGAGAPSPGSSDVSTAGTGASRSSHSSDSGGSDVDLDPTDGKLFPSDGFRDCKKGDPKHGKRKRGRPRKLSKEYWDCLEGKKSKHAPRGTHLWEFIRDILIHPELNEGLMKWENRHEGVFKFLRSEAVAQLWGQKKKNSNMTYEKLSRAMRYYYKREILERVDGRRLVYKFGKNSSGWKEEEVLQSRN
# Method in brief: as §1
Sequence,binding signal (FLI1),binding signal (ELK1),binding signal (GABPA),binding signal (ERG),binding signal (ELF1),binding signal (EHF),binding signal (SPI1),binding signal (SPIB),binding signal (ETV5),binding signal (ELF4),binding signal (ETV2),binding signal (ETV1),binding signal (ETV3L),binding signal (ETS2),binding signal (ETV7),binding signal (ETV3),binding signal (ETV6),binding signal (FEV),binding signal (ELF3)
CTGGGC,"1.15 fold enrichment (6-mer frequency, TF over GST control)","1.08 fold enrichment (6-mer frequency, TF over GST control)","1.09 fold enrichment (6-mer frequency, TF over GST control)","1.04 fold enrichment (6-mer frequency, TF over GST control)","1.24 fold enrichment (6-mer frequency, TF over GST control)","1.01 fold enrichment (6-mer frequency, TF over GST control)","1.05 fold enrichment (6-mer frequency, TF over GST control)","1.03 fold enrichment (6-mer frequency, TF over GST control)","1.04 fold enrichment (6-mer frequency, TF over GST control)","1.07 fold enrichment (6-mer frequency, TF over GST control)","1.13 fold enrichment (6-mer frequency, TF over GST control)","1 fold enrichment (6-mer frequency, TF over GST control)","1.12 fold enrichment (6-mer frequency, TF over GST control)","1.03 fold enrichment (6-mer frequency, TF over GST control)","1.24 fold enrichment (6-mer frequency, TF over GST control)","1.03 fold enrichment (6-mer frequency, TF over GST control)","1.03 fold enrichment (6-mer frequency, TF over GST control)",–,–
CACGCA,"1.11 fold enrichment (6-mer frequency, TF over GST control)","1.01 fold enrichment (6-mer frequency, TF over GST control)","1.02 fold enrichment (6-mer frequency, TF over GST control)",–,"1.05 fold enrichment (6-mer frequency, TF over GST control)","1.01 fold enrichment (6-mer frequency, TF over GST control)",–,"1.01 fold enrichment (6-mer frequency, TF over GST control)","1.05 fold enrichment (6-mer frequency, TF over GST control)","1.03 fold enrichment (6-mer frequency, TF over GST control)","1.18 fold enrichment (6-mer frequency, TF over GST control)","1.09 fold enrichment (6-mer frequency, TF over GST control)",–,"1.03 fold enrichment (6-mer frequency, TF over GST control)",–,"1.07 fold enrichment (6-mer frequency, TF over GST control)",–,"1.02 fold enrichment (6-mer frequency, TF over GST control)","1.04 fold enrichment (6-mer frequency, TF over GST control)"
